# Screens deposited in PubChem by National Center for Advancing Translational Sciences (NCATS).
# Only a selection was taken, and hits are over-represented in it overall.
# LmPK inhibitor: inhibitors of Leishmania mexicana pyruvate kinase | purified LmPK, Kinase-Glo ATP luminescence, 1 h | Potency, µM (highest dose often 57.5 µM), for inactives: at the top dose activity change, negative = inhibition, most hits filed as inhibitors | actives 0.37% (n = 290,000) | AID 1721; further: potency means the concentration at half of the fitted maximal effect; on the % scale 0 is the no-effect control and ±100 the full control effect
# Target sequence (Q27686 whole entry, looked up): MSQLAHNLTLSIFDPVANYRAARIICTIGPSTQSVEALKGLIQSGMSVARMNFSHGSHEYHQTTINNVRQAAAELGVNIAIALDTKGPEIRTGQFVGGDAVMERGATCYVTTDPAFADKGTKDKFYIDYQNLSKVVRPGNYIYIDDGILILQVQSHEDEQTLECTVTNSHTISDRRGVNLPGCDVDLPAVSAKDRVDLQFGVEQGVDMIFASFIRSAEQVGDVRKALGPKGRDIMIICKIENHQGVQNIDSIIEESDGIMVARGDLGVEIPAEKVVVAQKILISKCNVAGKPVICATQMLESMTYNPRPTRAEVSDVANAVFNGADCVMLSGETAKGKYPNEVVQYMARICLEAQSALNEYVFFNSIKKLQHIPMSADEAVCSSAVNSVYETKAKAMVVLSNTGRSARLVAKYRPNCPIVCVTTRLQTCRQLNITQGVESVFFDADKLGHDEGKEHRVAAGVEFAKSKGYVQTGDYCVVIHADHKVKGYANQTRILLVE
#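 Purified LmPK (0.1 nM) converted ADP (0.1 mM) to ATP with PEP (0.5 mM) in imidazole buffer pH 7.2 with KCl and MgCl2, 1 h at room temperature. ATP was read by Kinase-Glo luminescence; data normalized to uninhibited and no-enzyme controls.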
# SARS PLP yeast: SARS-CoV PLP inhibition in yeast | S. cerevisiae expressing SARS-CoV PLpro, growth rescue | Potency, µM (highest dose often 32.9 µM), for inactives: at the top dose activity, positive = growth rescue, usual class: activators | actives 0.19% (n = 330,000) | AID 485353; calls by dose curve; further: potency means the concentration at half of the fitted maximal effect; 0% is about no effect; nearly all actives have a fitted effect of over 55% in size
# TbPYK inhibitor: T. brucei pyruvate kinase inhibition | TbPYK enzyme, Kinase-Glo Plus ATP luminescence, 45 min | AID 624173 | actives 0.12% (n = 410,000) | Potency, µM (series often up to 76.8 µM), without a hit: at the highest dose activity, negative = inhibition, actives largely listed as inhibitors; further: potency means the concentration at half of the fitted maximal effect; on the % scale 0 is the no-effect control and ±100 the full control effect; nearly all actives have a fitted effect of over 50% in size
#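 Activity of T. brucei pyruvate kinase was followed by Kinase-Glo Plus luminescence after the enzyme reacted 45 min at room temperature with 130 uM ADP (final) and substrate. Test compounds were added before ADP at multiple concentrations.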
# NS1 inh: inhibitors of influenza NS1 protein function; AID 2326; Potency, µM (highest dose often 46.1 µM), for inactives: at the top dose activity, positive = more growth; actives 0.4% (n = 270,000); calls by dose curve; further: potency means the concentration at half of the fitted maximal effect; actives are rising curves; nearly all actives have a fitted effect of over 50% in size
#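 S. cerevisiae expressing influenza A NS1, grown in glucose, washed, then diluted 1:100 into pH 6.0 -URA galactose medium with 23 nl compound. Growth recovery read as OD600; NS1-free strain serves as control.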
# CHX counter: affects cycloheximide protein synthesis inhibition readout, counter-screen; cell reporter, cycloheximide protein synthesis inhibition counterscreen; max response, %; actives 12% (n = 300,000); AID 2314; in the data active means max response mostly above about 13%, no sharp cut-off; inactive means mostly below about 14%; further: read at 38.3 µM for the half of the compounds with a filed dose; 0% is about no effect
# Shiga inhibitor: blocks Shiga toxin action in Vero cells; Vero cells, Shiga toxin protein synthesis inhibition reporter; inhibition, % at 38.7 µM; actives 9.2% (n = 290,000); in the data active means inhibition mostly above about 28%, no sharp cut-off; inactive means mostly below about 43%; further: 0% is about no effect
# The depositor's hits bear a star; u = inconclusive; x = no result given; + = active, no number. Unless noted, the call rests on the fitted dose curve; in most records, active means well fitted curve in the direction sought with a large enough effect; inconclusive means small, poorly fitted or top-dose-only effect, or another doubt; inactive means no such curve, though single readings can be large; an effect the other way counts as inactive or inconclusive.
SMILES,LmPK inhibitor,SARS PLP yeast,TbPYK inhibitor,NS1 inh,CHX counter,Shiga inhibitor
COc1cccc(NC(=O)c2nnn(Cc3cccc(C(F)(F)F)c3)c2N)c1,x,x,-3.0%,x,x,x
CCCn1cnc2cc(NCc3cccc(OC)c3)ccc21,-1.3%,-9.2%,-20.7%,-14.4%,23.7*,34.8*
CC(=O)Cn1ncc(N2CCCCC2)c(Cl)c1=O,0.0%,14.8%,2.1%,3.1%,20.9*,46.6
CC(C)(C)c1ccc(C(=O)NC(=S)N2CCCC2)cc1,-3.4%,-4.4%,-11.7%,-21.9%,32.3*,28.3
COc1ccc2cc(C=NS(=O)(=O)c3ccc(C)cc3)n(C)c2c1,x,2.2%,4.8%,x,x,x
O=C(Nc1ccccc1F)c1ccc(CSc2ncccn2)cc1,15.8µM*,-1.1%,-10.3%,0.9%,30.1*,86.4*
COC(=O)c1sccc1NC(=O)Nc1ccc(OC)cc1,u,-15.5%,u,-43.3%,35.0*,108.2*
CCOc1ccc(N=Nc2ccc(O)c3ncccc23)cc1,-5.9%,1.2%,-5.6%,3.8%,-2.1,3.5
O=C(NCC1CCCO1)C(c1ccc(F)cc1)N(CC1CCCO1)C(=O)c1ccc(-c2ccccc2)[nH]1 (stereo not drawn),3.0%,1.0%,2.5%,-8.1%,-1.6,-2.5
CCOc1ccc(-c2nnc(SCC(=O)Nc3ccccc3C(F)(F)F)o2)cc1,x,x,5.3%,x,x,x
CN(C)c1ccc(/C=N/c2cc(-c3ccccc3)nn2-c2ccccc2)cc1,-5.0%,-8.6%,4.1%,-34.4%,38.5*,57.3*
CCCc1ccc2oc(C(=O)N3CCCC3)c(C)c2c1,-5.3%,-6.1%,-2.5%,-43.2%,29.6*,x
O=C(Nc1ccc(Oc2cccnc2)cc1)c1ccccc1F,-7.1%,-5.8%,1.3%,-12.3%,25.7*,63.5
CCC(=O)c1ccc(-c2ccccc2)cc1,-5.7%,-3.5%,-15.8%,-4.1%,29.2*,33.5
CCOc1ccc(/C=N/NC(=O)c2c(-c3ccccc3)noc2C)cc1,3.7%,4.9%,0.2%,18.5%,-4.6,15.2
COc1cccc(C(=O)Nc2ccc(C(=O)c3ccncc3)cc2)c1,-1.0%,-5.3%,-5.7%,-4.1%,17.2*,3.7
COc1ccccc1NC(=O)c1ccc2snnc2c1,-16.1%,-1.0%,5.8%,-6.2%,16.5,41.6*
CCOc1ccc(C(c2c(NC(=O)c3ccccc3)sc(C)c2C)N2CCN(CCO)CC2)cc1 (stereo not drawn),5.3%,u,-6.6%,8.0%,15.6*,20.1
CCOC(=O)c1c(-c2ccc(OC)c(OC)c2)csc1NC(=O)c1ccc(C)cc1,x,x,-2.0%,x,x,x
O=C(NC1CCCCC1)c1cc(-c2ccc(F)cc2)on1,-0.8%,1.7%,1.7%,7.9%,11.9*,36.5
Cc1ccccc1Nc1cc(C(=O)NCc2cccs2)c2ccccc2n1,x,x,1.0%,x,x,x
C/C(=N/NC(=O)c1ccccc1)C(=O)O,u,-1.4%,6.5%,-4.6%,41.7*,73.6*
Cc1ccc(-c2cc(C(=O)NC3CCCC3)no2)cc1,-2.4%,-0.9%,7.3%,-30.8%,37.2*,92.2*
CCCCNS(=O)(=O)c1ccc(C)c(-c2nnc3c4ccccc4c(C)nn23)c1,x,x,-2.7%,x,x,x
Cc1csc(N/N=C/c2c(F)cccc2Cl)n1,-1.3%,-5.9%,-0.4%,-8.1%,38.5*,85.8*
SMILES,LmPK inhibitor,SARS PLP yeast,TbPYK inhibitor,NS1 inh,CHX counter,Shiga inhibitor
O=C(Nc1ccc(NC(=O)c2ccc3c(c2)OCCO3)cc1)c1ccccc1,-6.6%,-0.9%,4.3%,2.0%,8.2,22.5
COc1ccc(NC(=S)NCCc2ccc(Cl)cc2)c(OC)c1,3.7%,15.4%,7.6%,1.6%,-1.1,-13.5
COc1ccc(Nc2ncnc3ccc(Br)cc23)cc1OC,-8.4%,2.5%,7.2%,-4.2%,-4.6,2.4
N#Cc1cccc(NC(=O)N2CC[C@@]3(CCCN(C(=O)c4cc(C(F)(F)F)cc(C(F)(F)F)c4)C3)C2)c1,x,x,-1.1%,x,x,x
O=C(CSc1nnc(-c2cccs2)o1)OC1CCCCC1,0.5%,-2.1%,-9.4%,-51.5%,-2.5,1.1
COc1ccccc1CNS(=O)(=O)c1ccc2c(c1)NC(=O)CC(=O)N2,x,x,0.3%,x,x,x
CCN(CC)C(=O)C1CCCN(C(=O)c2oc3ccc(C)cc3c2C)C1 (stereo not drawn),-1.8%,-2.5%,-3.9%,-5.7%,14.1,12.3
CC1CCCN(c2ncnc3c2cnn3-c2ccccc2)C1 (stereo not drawn),-12.3%,-2.7%,2.8%,-37.9%,19.5*,50.3
COC(=O)CCNC(=O)c1nn(Cc2ccccc2)c(=O)c2ccccc12,6.4%,-3.0%,0.6%,-4.0%,2.2,18.7
COc1ccc(/C=C/c2nc(-c3ccccc3O)n(-c3ccccc3)n2)cc1,3.7%,15.4%,1.5%,u,4.6,11.7
O=C(NCc1ccc2c(c1)OCO2)c1cc2ccccc2oc1=O,4.8%,-13.2%,2.0%,12.9%,-1.4,12.6
O=C(Nc1ccc(Br)cn1)c1ccc2nccnc2c1,x,x,5.2%,-15.7%,x,x
Nc1ccc(Oc2cc(N)cc(Oc3ccccc3)c2)cc1,1.3%,1.6%,-5.1%,-3.8%,43.6*,67.7*
Fc1ccccc1OCCCCCCN1CCCC1,3.8%,-1.8%,-0.2%,0.2%,16.5*,41.6
CC[C@H](C)[C@H](NC(=O)[C@H](Cc1ccc(O)cc1)NC(=O)[C@H](Cc1cnc[nH]1)NC(=O)[C@H](CCCNC(=N)N)NC(=O)[C@H](CC(C)C)NC(=O)[C@H](C)NC(=O)[C@@H](N)CO)C(=O)N[C@@H](CC(N)=O)C(=O)N[C@@H](CC(C)C)C(=O)N[C@H](C(=O)N[C@H](C(=O)N[C@@H](CCCNC(=N)N)C(=O)N[C@@H](CCC(N)=O)C(=O)N[C@@H](CCCNC(=N)N)C(=O)N[C@@H](Cc1ccc(O)cc1)C(N)=O)[C@@H](C)O)[C@@H](C)CC,x,x,x,x,-3.1,-8.0
Cc1ccc2c(c1)COc1c3ccc(C(=O)O)cc3nn1-2,u,-5.0%,u,-45.8%,-3.9,-8.4
O=C(CCS(=O)(=O)c1ccccc1)Nc1cccc(-c2nc3ccccc3s2)c1,-1.2%,23.5%,4.6%,-0.9%,57.4*,78.9*
N#C/C(=C\c1cn(CCOc2ccccc2)c2ccccc12)C(=O)NCC1CCCO1 (stereo not drawn),3.6%,-5.2%,-2.9%,19.6%,29.4*,-25.2
COc1cc(OC)cc(-c2nc(-c3ccccc3OC)no2)c1,-0.3%,-16.3%,-12.7%,4.1%,4.5,31.2
Cc1cccc(C(=O)NNC(=O)c2ccccc2C)c1,-6.3%,-0.2%,1.7%,-4.8%,14.1,23.5
CCN(CC)S(=O)(=O)c1cccc(C(=O)Nc2cc(C)cc(C)c2)c1,0.5%,0.4%,-2.1%,1.7%,16.7*,39.2*
C(=N\N1CCN(c2ccccn2)CC1)/c1ccco1,-8.7%,-0.1%,-0.4%,x,22.3*,43.7*
C[n+]1cc[nH]c1SCC(=O)c1ccc(Cl)cc1,u,-1.0%,-14.5%,4.2%,31.1*,63.4
N#C/C(=C\c1c[nH]c2ccccc12)C(=O)NC1CC1,-1.4%,-17.4%,2.0%,-17.1%,56.3*,36.3*
CCn1cnc2c(oc3ccccc32)c1=O,0.7%,-0.1%,2.6%,x,24.1*,51.6
COc1ccccc1N=C1NC(=O)/C(=C/c2ccc(N(C)C)cc2)S1,-3.1%,-7.4%,-2.2%,-8.2%,40.8*,56.1*
